In all, about 5,500 compounds went through this assay and about 2,000 (36%) were called active. Inconclusive results (about 18%) are left out. No stated cut-off is given here; in the data, active means normalized growth mostly below about 0.91 (no sharp cut-off); inconclusive means no clear call, values can overlap the other calls; inactive means mostly above about 0.92. The list shows a part of the results.
Assay: chemical genetic growth profiling, strain panel (AID 1159580);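 further: tested at 20 µM; growth read once vehicle control cultures reached saturation at 30 °C; 1 = growth at the plate median or of vehicle wells; lower values mean less growth of the strain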
Details: growth OD

Measured: normalized growth

O=c1cc[nH]c(=S)[nH]1
inactive: S. cerevisiae deletion strains, locus YJR075W, strain HOC1, active compounds read low 1.03 | S. cerevisiae deletion strains, locus YKL009W, strain mrt4, active compounds read low 1.04 | S. cerevisiae deletion strains, locus YKL068W, active compounds read low 1 | S. cerevisiae deletion strains, locus YKL085W, strain MDH1 (second series), active compounds read low 1.01 | S. cerevisiae deletion strains, locus YKL085W, strain MDH1, active compounds read low 1.01 | S. cerevisiae deletion strains, locus YKL160W, strain elf1, active compounds read low 1.06 | S. cerevisiae deletion strains, locus YKL190W, strain CNB1, active compounds read low 1.02 | S. cerevisiae deletion strains, locus YKR001C, strain vps1, active compounds read low 1.05 | S. cerevisiae deletion strains, locus YKR026C, strain gcn3, active compounds read low 1.01 | S. cerevisiae deletion strains, locus YKR091W, strain srl3, active compounds read low 1 | S. cerevisiae deletion strains, locus YLL001W, strain dnm1, active compounds read low 1.04 | S. cerevisiae deletion strains, locus YLL026W, active compounds read low 0.999 | S. cerevisiae deletion strains, locus YLL041C, strain sdh2, active compounds read low 1.01 | S. cerevisiae deletion strains, locus YLR027C, strain aat2, active compounds read low 1.02 | S. cerevisiae deletion strains, locus YLR039C, strain RIC1, active compounds read low 1.09 | S. cerevisiae deletion strains, locus YLR058C, strain SHM2, active compounds read low 1.02 | S. cerevisiae deletion strains, locus YLR102C, strain apc9, active compounds read low 0.992 | S. cerevisiae deletion strains, locus YLR113W, strain HOG1, active compounds read low 1.01 | S. cerevisiae deletion strains, locus YLR221C, strain rsa3, active compounds read low 1.01 | S. cerevisiae deletion strains, locus YLR258W, strain gsy2, active compounds read low 0.989 | S. cerevisiae deletion strains, locus YLR262C, strain YPT6 (second series), active compounds read low 1.03 | S. cerevisiae deletion strains, locus YLR262C, strain YPT6, active compounds read low 1.08 | S. cerevisiae deletion strains, locus YLR268W, strain sec22, active compounds read low 1.05 | S. cerevisiae deletion strains, locus YLR320W, strain mms22, active compounds read low 1.06 | S. cerevisiae deletion strains, locus YLR330W, strain CHS5, active compounds read low 1.03 | S. cerevisiae deletion strains, locus YLR342W, strain FKS1 (second series), active compounds read low 1 | S. cerevisiae deletion strains, locus YLR342W, strain FKS1, active compounds read low 1.01 | S. cerevisiae deletion strains, locus YLR357W, strain rsc2, active compounds read low 1.04 | S. cerevisiae deletion strains, locus YLR370C, strain arc18, active compounds read low 0.997 | S. cerevisiae deletion strains, locus YLR371W, strain rom2, active compounds read low 0.996 | S. cerevisiae deletion strains, locus YLR384C, strain iki3, active compounds read low 1.01 | S. cerevisiae deletion strains, locus YLR418C, strain cdc73, active compounds read low 1.03 | S. cerevisiae deletion strains, locus YML016C, strain PPZ1, active compounds read low 1.02 | S. cerevisiae deletion strains, locus YML032C, strain rad52, active compounds read low 1.05 | S. cerevisiae deletion strains, locus YML120C, strain ndi1, active compounds read low 1.01 | S. cerevisiae deletion strains, locus YML124C, strain tub3, active compounds read low 1.01 | S. cerevisiae deletion strains, locus YMR058W, strain fet3, active compounds read low 1.01 | S. cerevisiae deletion strains, locus YMR078C, strain ctf18, active compounds read low 1.02 | S. cerevisiae deletion strains, locus YMR125W, strain sto1, active compounds read low 1.05 | S. cerevisiae deletion strains, locus YMR129W, active compounds read low 0.999 | S. cerevisiae deletion strains, locus YMR205C, strain PFK2, active compounds read low 1.05 | S. cerevisiae deletion strains, locus YMR223W, strain ubp8, active compounds read low 0.992 | S. cerevisiae deletion strains, locus YMR231W, strain pep5, active compounds read low 1.01 | S. cerevisiae deletion strains, locus YMR263W, strain SAP30, active compounds read low 1.03 | S. cerevisiae deletion strains, locus YMR307W, strain GAS1, active compounds read low 1.01 | S. cerevisiae deletion strains, locus YNL067W, strain RPL9B, active compounds read low 1.03 | S. cerevisiae deletion strains, locus YNL071W, strain lat1, active compounds read low 1.02 | S. cerevisiae deletion strains, locus YNL128W, strain TEP1, active compounds read low 1.03 | S. cerevisiae deletion strains, locus YNL153C, strain GIM3, active compounds read low 1.03 | S. cerevisiae deletion strains, locus YNL183C, strain NPR1, active compounds read low 0.921 | S. cerevisiae deletion strains, locus YNL209W, strain ssb2, active compounds read low 1 | S. cerevisiae deletion strains, locus YNL233W, strain BNI4, active compounds read low 1.01 | S. cerevisiae deletion strains, locus YNL248C, strain rpa49, active compounds read low 1.09 | S. cerevisiae deletion strains, locus YNL250W, strain rad50, active compounds read low 1.01 | S. cerevisiae deletion strains, locus YNL271C, strain bni1, active compounds read low 1.01 | S. cerevisiae deletion strains, locus YNL298W, strain CLA4, active compounds read low 1.02 | S. cerevisiae deletion strains, locus YNL307C, strain MCK1, active compounds read low 1.01 | S. cerevisiae deletion strains, locus YNL322C, strain KRE1 (second series), active compounds read low 1.02 | S. cerevisiae deletion strains, locus YNL322C, strain KRE1, active compounds read low 1.02 | S. cerevisiae deletion strains, locus YNR049C, strain mso1, active compounds read low 1 | S. cerevisiae deletion strains, locus YNR052C, strain pop2, active compounds read low 1 | S. cerevisiae deletion strains, locus YOL006C, strain TOP1, active compounds read low 1.1 | S. cerevisiae deletion strains, locus YOL012C, strain htz1 1.32 | S. cerevisiae deletion strains, locus YOL147C, strain pex11, active compounds read low 1.01 | S. cerevisiae deletion strains, locus YOR001W, strain rrp6, active compounds read low 0.972 | S. cerevisiae deletion strains, locus YOR061W, strain CKA2, active compounds read low 1.02 | S. cerevisiae deletion strains, locus YOR069W, strain VPS5, active compounds read low 1.01 | S. cerevisiae deletion strains, locus YOR070C, strain gyp1, active compounds read low 0.997 | S. cerevisiae deletion strains, locus YOR080W, strain dia2, active compounds read low 1 | S. cerevisiae deletion strains, locus YOR083W, strain WHI5, active compounds read low 1.06 | S. cerevisiae deletion strains, locus YOR106W, strain vam3, active compounds read low 1.05 | S. cerevisiae deletion strains, locus YOR136W, strain idh2, active compounds read low 1.01 | S. cerevisiae deletion strains, locus YOR144C, strain elg1, active compounds read low 1.02 | S. cerevisiae deletion strains, locus YOR184W, strain ser1, active compounds read low 1.03 | S. cerevisiae deletion strains, locus YOR231W, strain MKK1, active compounds read low 1.01 | S. cerevisiae deletion strains, locus YOR265W, strain rbl2, active compounds read low 1.02 | S. cerevisiae deletion strains, locus YOR270C, strain vph1, active compounds read low 1.04 | S. cerevisiae deletion strains, locus YOR290C, strain snf2, active compounds read low 1.04 | S. cerevisiae deletion strains, locus YOR316C, strain cot1, active compounds read low 0.998 | S. cerevisiae deletion strains, locus YPL051W, strain arl3, active compounds read low 1.05 | S. cerevisiae deletion strains, locus YPL055C, strain LGE1, active compounds read low 1.06 | S. cerevisiae deletion strains, locus YPL078C, strain atp4, active compounds read low 1.06 | S. cerevisiae deletion strains, locus YPL106C, strain sse1, active compounds read low 1 | S. cerevisiae deletion strains, locus YPL240C, strain hsp82, active compounds read low 1.01 | S. cerevisiae deletion strains, locus YPL241C, strain CIN2, active compounds read low 1.01 | S. cerevisiae deletion strains, locus YPL256C, strain CLN2, active compounds read low 1 | S. cerevisiae deletion strains, locus YPR119W, strain clb2, active compounds read low 1 | S. cerevisiae deletion strains, locus YPR141C, strain kar3, active compounds read low 1.01 | S. cerevisiae deletion strains, locus YPR163C, strain tif3, active compounds read low 1.02 | S. cerevisiae deletion strains, locus YPR167C, strain met16, active compounds read low 1.02 | S. cerevisiae deletion strains, strain wtn01, active compounds read low 1.04 | S. cerevisiae strains, strain wild type, active compounds read low 1.03

Source: PubChem BioAssay AID1159580 (chemical genetic matrix, 2015)
